High-throughput results deposited in PubChem BioAssay by National Center for Advancing Translational Sciences (NCATS).
The list is not random: actives were taken first. Their share in the collection is about 15%.
12-LOX inh – ALOX12 (human) lipoxygenase inhibition; Potency, µM (titrated, usually from 108 µM), for inactives: at the highest dose activity change, negative = inhibition, usual class: inhibitors; purified 12hLO, xylenol orange hydroperoxide absorbance; actives 1.1% (n = 580,000); AID 1671190
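Hydroperoxide product was detected by ferrous iron/xylenol orange as the 573 to 405 nm absorbance ratio. Arachidonic acid at 40 uM (final) was turned over for 30 min at room temperature by 150 nM human 12hLO, pH 7.0 Hepes buffer, after 15 min compound preincubation.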
DT40 TDP1 no CPT – qHTS for Inhibitors of human tyrosyl-DNA phosphodiesterase 1 (TDP1): qHTS in cells in absence of CPT; DT40 Tdp1-/- hTDP1 cells, no CPT, ATP luminescence, 48 h; Potency, µM (top dose mostly 46.2 µM), for inactives: top-dose activity change, negative = growth inhibition, usual class: inhibitors; actives 15% (n = 420,000); AID 686978, 2013; note: nearly all actives have a fitted effect of over 55% in size
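Stably hTDP1-transfected Tdp1-null chicken DT40 cells were treated with library compounds minus camptothecin and grown for at least 48 hr at 37 °C, after which cellular ATP was quantified by luminescence.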
VP16 counter – counter-screen for ROR gamma inhibitors: Gal4-VP16 reporter. Drosophila S2 Gal4-VP16 UAS-luciferase, luminescence, 20 h. Potency, µM (top dose mostly 53.6 µM), for the others: at the top dose activity, negative = inhibition, actives largely listed as inhibitors. actives 3.5% (n = 310,000). AID 2546;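 note: Gal4-VP16 expression switched on by copper sulfate through the metallothionein promoter; nearly all actives have a fitted effect of over 50% in size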
ELG1 repair inh – blocks ELG1-dependent DNA repair in HEK293T cells; actives 2.3% (n = 330,000); HEK293T ELG1-luciferase reporter, luminescence, 16 h; DNA damage induced by 5-fluorouridine; Potency, µM (doses to about 46.1 µM), for inactives: at the top dose activity change, negative = inhibition, most hits filed as inhibitors; note: nearly all actives have a fitted effect of over 55% in size
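DMSO vehicle served as the neutral condition. Each well held 2,000 cells given 5-fluorouridine plus compound; after 16 hr at 37 °C/5% CO2, ONE-Glo was added and luciferase measured 30 min later.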
RORg inh – inhibitors of mouse ROR gamma transcriptional activity; AID 2551; P51450; Drosophila S2 Gal4-RORgamma UAS-luciferase reporter, 20 h; Potency, µM (titrated, usually from 53.6 µM), inactives show top-dose activity change, negative = inhibition, most hits filed as inhibitors; actives 5.4% (n = 310,000); note: nearly all actives have a fitted effect of over 60% in size
Target sequence (P51450 whole entry, looked up, the tested form may be a part): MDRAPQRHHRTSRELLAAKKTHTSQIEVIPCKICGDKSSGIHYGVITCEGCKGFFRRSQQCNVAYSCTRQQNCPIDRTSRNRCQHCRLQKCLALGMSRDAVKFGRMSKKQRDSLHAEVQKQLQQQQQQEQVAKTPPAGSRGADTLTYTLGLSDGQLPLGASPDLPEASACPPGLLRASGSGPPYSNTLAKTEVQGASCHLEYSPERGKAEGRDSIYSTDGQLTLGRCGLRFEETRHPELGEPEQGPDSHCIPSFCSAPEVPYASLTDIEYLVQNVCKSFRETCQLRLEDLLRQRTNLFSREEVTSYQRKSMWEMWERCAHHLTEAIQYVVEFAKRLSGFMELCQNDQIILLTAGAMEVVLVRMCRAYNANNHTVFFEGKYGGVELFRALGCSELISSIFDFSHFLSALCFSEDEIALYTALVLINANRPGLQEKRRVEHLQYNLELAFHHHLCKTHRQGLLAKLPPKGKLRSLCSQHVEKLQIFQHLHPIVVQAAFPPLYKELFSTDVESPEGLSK
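In this cell-based reporter format, copper sulfate (700 uM final) drives Gal4–ROR gamma fusion expression from a metallothionein promoter in Drosophila Schneider cells; compounds preincubated 1 hr, reporter read after 20 hr at ambient temperature.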
TDP1 cell CPT – growth inhibition of DT40 Tdp1-/-;hTDP1 cells with camptothecin (screen for TDP1 inhibitors); chicken DT40 Tdp1-/-;hTDP1 cells + 20 nM CPT, ATP luminescence, 48 h; actives 12% (n = 420,000); Potency, µM (highest dose often 46.2 µM), without a hit: at the top dose activity change, negative = growth inhibition, hits mostly inhibitors; note: nearly all actives have a fitted effect of over 55% in size
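Cell growth measured by CellTiter-Glo luminescence after a minimum 48 h, 37 C compound exposure with 20 nM CPT in Tdp1-knockout DT40 cells stably expressing hTDP1, seeded 400/well; qHTS titration format.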
An asterisk follows results filed as active; [ ] = another dose, or the depositor's remark. Calls come from the whole dose curve; as a rule, active = well fitted curve in the direction sought with a large enough effect; inconclusive = small, poorly fitted or top-dose-only effect, or another doubt; inactive = no such curve, though single readings can be large; an effect the other way counts as inactive or inconclusive. % is set by controls: 0 for no effect and ±100 for the full control effect; potency is the fitted concentration of half-maximal effect.

What do the screens show for `Cc1cc2cc(CNC(=O)Nc3cccc(Cl)c3)ccc2n1C`?
12-LOX inh: inconclusive; DT40 TDP1 no CPT: -11%; VP16 counter: 2%; ELG1 repair inh: -15%; RORg inh: inconclusive; TDP1 cell CPT: -2%

Results for COc1ccc(/C(C)=N/NC(=O)c2nnn(-c3nonc3N)c2CN(C)c2ccccc2)cc1 ?
12-LOX inh: -22%; DT40 TDP1 no CPT: -6%; VP16 counter: inconclusive; ELG1 repair inh: -4%; RORg inh: inconclusive; TDP1 cell CPT: -4%

Results for Cc1ccnc(NC(=O)Nc2ccc(F)cc2)c1 ?
12-LOX inh: 72%; DT40 TDP1 no CPT: -4%; VP16 counter: -14%; ELG1 repair inh: inconclusive; RORg inh: inconclusive; TDP1 cell CPT: -17%

Results for O=[N+]([O-])c1cccc(-n2nc(-c3ccccc3)c3cnc4ccccc4c32)c1 ?
12-LOX inh: -33%

What do the screens show for `N#C/C(=C\c1cccc([N+](=O)[O-])c1)C(=O)NCc1ccc(Cl)cc1`?
12-LOX inh: inconclusive; DT40 TDP1 no CPT: 12µM*; VP16 counter: 18µM*; ELG1 repair inh: inconclusive; RORg inh: inconclusive; TDP1 cell CPT: 5.8µM*

Results for CC12CC(c3ccccc3O1)C(/C(N)=N/NC(=O)c1ccc(F)cc1)C(=O)N2 (stereo not given) ?
12-LOX inh: -5%; DT40 TDP1 no CPT: -8%; VP16 counter: inconclusive; ELG1 repair inh: inconclusive; RORg inh: 4.5µM*; TDP1 cell CPT: 9%

Results for Cc1ccc[n+]([O-])c1C ?
12-LOX inh: 25%

What do the screens show for `CCNC(=O)c1cc(-c2ccc(Cl)cc2)nc2ccccc12`?
12-LOX inh: 3%

What do the screens show for `CC/C(O)=C(/C#N)c1nnc2n1CCCCC2`?
12-LOX inh: 13%; DT40 TDP1 no CPT: 0%; VP16 counter: inconclusive; ELG1 repair inh: 7%; RORg inh: 20µM*; TDP1 cell CPT: -18%

How did Cc1cc2c([nH]c3ccccc32)c(C)n1 do in these assays?
12-LOX inh: inconclusive; DT40 TDP1 no CPT: -29%; VP16 counter: -16%; ELG1 repair inh: 4%; RORg inh: 1µM*; TDP1 cell CPT: 19%

What do the screens show for `c1ccc2c(c1)ncn2-c1ccc(-c2ccnc(-c3ccncc3)n2)cc1`?
12-LOX inh: -12%; DT40 TDP1 no CPT: inconclusive; VP16 counter: -4%; ELG1 repair inh: -29%; RORg inh: 0%; TDP1 cell CPT: -29%

How did COc1ccc(CCNC(=S)NCCc2ccc(OC)c(OC)c2)cc1OC do in these assays?
12-LOX inh: inconclusive; DT40 TDP1 no CPT: inconclusive; VP16 counter: -4%; ELG1 repair inh: inconclusive; RORg inh: -25%; TDP1 cell CPT: inconclusive

Results for CCC1CCCCN1CCCNC(=O)C1CCN(Cc2nc(-c3ccc(Cl)cc3)oc2C)CC1 (stereo not given) ?
DT40 TDP1 no CPT: 2.6µM*; VP16 counter: -12%; ELG1 repair inh: -11%; RORg inh: -11%; TDP1 cell CPT: 3.7µM*

What do the screens show for `CCc1ccc2[nH]c3nc(SCc4nnc(-c5ccc(C)cc5)o4)nnc3c2c1`?
12-LOX inh: 0%; DT40 TDP1 no CPT: inconclusive; VP16 counter: 0%; ELG1 repair inh: -2%; RORg inh: 6%; TDP1 cell CPT: inconclusive

What do the screens show for `O=S(=O)(NCCc1ccc(Cl)cc1)c1ccc(N2CCCCS2(=O)=O)cc1`?
12-LOX inh: inconclusive; DT40 TDP1 no CPT: 23µM*; TDP1 cell CPT: 18µM*

How did O=C(C[n+]1cc(-c2ccccc2)n2c1CCC2)Nc1nc(-c2ccc(F)cc2)cs1 do in these assays?
12-LOX inh: inconclusive; DT40 TDP1 no CPT: 16µM*; VP16 counter: 13%; ELG1 repair inh: 1%; RORg inh: 3%; TDP1 cell CPT: inconclusive

What do the screens show for `O=C(O)C1CNCCN(Cc2ccc(-c3nn[nH]n3)cc2)C1` (stereo not given)?
12-LOX inh: 50%

Results for Cc1ccc2c(c1)sc1nc(=O)n(-c3cccc(Cl)c3)c(=O)n12 ?
12-LOX inh: -13%; DT40 TDP1 no CPT: inconclusive; VP16 counter: -9%; ELG1 repair inh: inconclusive; RORg inh: 11%; TDP1 cell CPT: inconclusive

What do the screens show for `CSc1nsc(SC)c1C(=O)N1CCN(S(=O)(=O)c2ccc(C)cc2)C1C(C)C` (stereo not given)?
12-LOX inh: 29%; DT40 TDP1 no CPT: inconclusive; VP16 counter: -8%; ELG1 repair inh: 18µM*; RORg inh: 16%; TDP1 cell CPT: inconclusive

How did COCCc1ccc(OS(=O)(=O)c2ccc(C)cc2C)cc1 do in these assays?
12-LOX inh: -24%

How did Cc1noc2c(NCCN(C)C)cc(-c3ccc(Cl)cc3)nc12 do in these assays?
12-LOX inh: 11%[176 µM]

What do the screens show for `CC(C)c1ccc(C(=O)CN2C(=O)NC3(CCc4ccccc43)C2=O)cc1` (stereo not given)?
12-LOX inh: -11%; DT40 TDP1 no CPT: 21µM*; ELG1 repair inh: -9%; TDP1 cell CPT: inconclusive

How did Cc1ccc2c(Cl)cc(Cl)c(OCC(=O)Nc3cc(S(=O)(=O)N(C)C)ccc3C)c2n1 do in these assays?
12-LOX inh: 4%; DT40 TDP1 no CPT: 15µM*; VP16 counter: inconclusive; ELG1 repair inh: inconclusive; RORg inh: -138%; TDP1 cell CPT: 23µM*

Results for COc1cc2c(cc1OC)C(c1ccc(N)cc1)=NNC(=O)C2 ?
12-LOX inh: -7%; DT40 TDP1 no CPT: 15µM*; VP16 counter: -3%; RORg inh: 3%; TDP1 cell CPT: 21µM*

How did COC(=O)CCCC[C@@H]1O[C@H](CCc2ccccc2)Cc2[nH][nH]c(=O)c21 do in these assays?
12-LOX inh: 134%; DT40 TDP1 no CPT: inconclusive; TDP1 cell CPT: -18%

How did COc1ccc(OC)c(NC(=O)NCCN2CCN(c3ccccc3)CC2)c1 do in these assays?
12-LOX inh: 0%; DT40 TDP1 no CPT: 14%; VP16 counter: -1%; ELG1 repair inh: inconclusive; RORg inh: -18%; TDP1 cell CPT: inconclusive

What do the screens show for `COc1ccc(CC(=O)Nc2cccc(-c3ccc4nnc(C)n4n3)c2)cc1OC`?
12-LOX inh: 9%; DT40 TDP1 no CPT: 9.2µM*; VP16 counter: 5%; ELG1 repair inh: inconclusive; RORg inh: -32%; TDP1 cell CPT: -25%

How did O=C(c1ccncc1)N1CCCC(CCc2ccc(F)cc2)C1 (stereo not given) do in these assays?
12-LOX inh: 33%

What do the screens show for `CC(NC(=O)c1cc(S(N)(=O)=O)ccc1F)c1ccc2c(c1)OCCCO2` (stereo not given)?
12-LOX inh: -12%

How did CCc1ccccc1NC(=O)Cn1nc(C(F)(F)F)c2c1CCCC2 do in these assays?
12-LOX inh: -18%; DT40 TDP1 no CPT: inconclusive; TDP1 cell CPT: -3%

How did CCOC(=O)c1cnc2c(ccc3ccccc32)c1Nc1cccc(OC)c1 do in these assays?
12-LOX inh: inconclusive; DT40 TDP1 no CPT: 26µM*; TDP1 cell CPT: inconclusive
